Compounds with a hit are over-represented: about 1.6% of the library has one in this group of screens.
KCNQ2 pot: potentiators of rat KCNQ2 potassium channel | O88943 | CHO-K1 KCNQ2, FluxOR thallium flux fluorescence; hits give high values | B-score at 10 µM | 0.54% of 310,000 active | AID 2239;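 active means fluorescence ratio B-score at least 3 SD of library B-scores, with initial fluorescence B-score within 3 of them, cut at about 5.3 in these data; same plate scores as AID 2156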;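 further: B-score of peak minus minimum over baseline fluorescence ratio after K+ and Tl+ stimulus; positive B-score means potentiation of KCNQ2 with more thallium influx and brighter signal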
Target sequence (O88943 whole entry, looked up): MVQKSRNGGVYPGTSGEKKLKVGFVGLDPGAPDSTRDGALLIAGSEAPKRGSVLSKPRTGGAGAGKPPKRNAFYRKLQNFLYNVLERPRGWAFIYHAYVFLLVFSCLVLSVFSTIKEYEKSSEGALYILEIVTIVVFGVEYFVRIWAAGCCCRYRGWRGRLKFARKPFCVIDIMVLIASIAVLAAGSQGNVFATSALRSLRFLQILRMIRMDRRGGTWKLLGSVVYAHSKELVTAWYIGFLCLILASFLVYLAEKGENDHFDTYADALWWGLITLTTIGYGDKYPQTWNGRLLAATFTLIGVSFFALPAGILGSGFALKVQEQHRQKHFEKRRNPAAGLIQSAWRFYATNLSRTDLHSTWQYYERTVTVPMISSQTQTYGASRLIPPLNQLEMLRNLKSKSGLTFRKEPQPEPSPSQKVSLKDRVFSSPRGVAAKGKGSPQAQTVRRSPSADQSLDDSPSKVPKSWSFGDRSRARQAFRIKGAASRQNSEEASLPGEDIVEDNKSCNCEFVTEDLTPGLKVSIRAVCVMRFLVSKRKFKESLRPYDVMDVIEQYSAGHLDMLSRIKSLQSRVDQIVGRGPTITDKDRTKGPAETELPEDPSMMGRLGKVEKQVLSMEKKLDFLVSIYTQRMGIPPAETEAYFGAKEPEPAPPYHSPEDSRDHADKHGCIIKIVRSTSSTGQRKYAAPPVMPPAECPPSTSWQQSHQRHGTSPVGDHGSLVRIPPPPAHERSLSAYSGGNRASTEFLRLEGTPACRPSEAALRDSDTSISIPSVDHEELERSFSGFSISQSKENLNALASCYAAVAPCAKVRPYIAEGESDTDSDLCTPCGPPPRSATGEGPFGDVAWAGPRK
KCNQ2 block: KCNQ2 (rat) channel inhibition. CHO-K1 KCNQ2, FluxOR thallium flux, 20 min; hits give low values. 1.1% of 310,000 active. B-score at 10 µM;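 active means fluorescence ratio B-score at most minus 3 library SDs, with starting brightness B-score within 2 library SDs, cut at about -5.5 in these data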
Starred values were filed as active, the others as inactive; i = inactive; . = no result shown.

SMILES	KCNQ2 pot	KCNQ2 block
CSc1nc(Cl)cc(Nc2ccccc2N)n1	-6	-6*
CCOc1ccc(C2=NNC(c3cccs3)=Nc3ccc(OC)cc32)cc1	-5.6	-5.6*
O=C(CN1CCCCCC1)Nc1ccc(Oc2ccccc2)cc1	9*	i
Brc1ccc(NCc2cccc3ccccc23)nc1	-6	-6*
COc1ccc(S(=O)(=O)N2CCC(C(=O)NCCC(=O)Nc3nccs3)CC2)cc1	.	i
O=C(CCc1ccccc1)c1c(O)cc(O)cc1O	-8.2	-8.2*
CC(C)(C)NC(=O)CSc1nc(Cc2ccccc2)nc2ccccc12	.	i
CC(C)CNC(=O)c1ccccc1N(Cc1ccccc1)S(C)(=O)=O	.	i
COc1ccccc1C(=O)NC(=S)NNC(=O)c1sc2ccccc2c1Cl	23*	i
CCOc1ccccc1NC(=O)c1cc(-c2cc(OC)c(OC)c(OC)c2)nc2ccccc12	-6.1	-6.1*
O=C(O)c1cc(-c2ccccc2)nn1CC1CC(c2cccnc2)=NO1 (configuration not stated)	1.3	i
O=C(COc1coc(CN2CCCc3ccccc32)cc1=O)Nc1cccc([N+](=O)[O-])c1	.	i
COCc1cc(Sc2ccc(Cl)cc2)nc(-c2ccccc2)n1	-5.9	-5.9*
S=C(Nc1ccccc1Cl)N1CCCC(c2ccccc2)=N1	-6.5	-6.5*
O=c1cc(CN2CCN(S(=O)(=O)c3ccc4c(c3)OCCO4)CC2)c2ccc(O)cc2o1	-5.6	-5.6*
NCCNC(=O)Cn1c(=O)c2c3c(sc2n(Cc2ccccc2)c1=O)CCCC3	.	i
C/C(=C\C(=O)c1ccc(F)cc1)NCc1ccc2c(c1)OCO2	.	i
COc1cc(C(=O)OCC(=O)c2c[nH]c3ccccc23)ccc1OCC(=O)N1CCOCC1	.	i
O=C(O)C(Cc1c[nH]c2ccccc12)NS(=O)(=O)c1ccc(Cl)cc1 (configuration not stated)	-7.3	-7.3*
O=C(Cc1ccc(Cl)cc1)NNc1c(F)c(F)cc(F)c1F	0.53	i
CCCCc1nc2cc(C(=O)N3CCCCC3CCNC(C)=O)ccc2o1 (configuration not stated)	1.3	i
CCOC(=O)N1CCN(C(=O)c2cnn3c(C(F)F)cc(-c4ccc(C)cc4)nc23)CC1	3	i
CC(OC(=O)C1CCN(S(=O)(=O)c2ccc(Cl)cc2)CC1)C(=O)NC1CCCCC1C (configuration not stated)	.	i
CCCn1c(=NC(=O)c2ccco2)c(C(=O)OCC)cc2c(=O)n3ccccc3nc21	0.09	i
CCOc1ccccc1C(=O)Nn1c(C2CCC2)nc2ccccc2c1=O	-6.8	-6.8*
SMILES	KCNQ2 pot	KCNQ2 block
Cc1cc(CN2CCCC(C(=O)Nc3cccc(-n4cccn4)c3)C2)cc(C)c1O (configuration not stated)	.	i
CCOc1ccc(NC(=O)CCCN2C(=O)C(c3ccccc3)Oc3cccnc32)cc1 (configuration not stated)	0.56	i
CCOc1ccc(NC(=O)c2cc(S(=O)(=O)N3CCOCC3)cn2C)cc1	0.18	i
CC(C)N(Cc1nc(-c2ccc(Cl)cc2)no1)C(=O)CCC1CCCC1	-6.2	-6.2*
CCn1c(NCc2c[nH]c3ccccc23)nc2ccccc21	-6.5	-6.5*
CC1CCN(c2ccccc2NC(=O)c2cc([N+](=O)[O-])ccc2N2CCOCC2)CC1	-5.7	-5.7*
Cc1ccc(N/C(N)=N/c2nc(C)cc(C)n2)cc1	0.74	i
COc1cc2c(cc1OC)CN(CCC(C)c1ccc(Cl)cc1)CC2 (configuration not stated)	0.03	i
CCOc1ccc(OCC(O)CN2CCc3ccccc3C2)cc1 (configuration not stated)	.	i
O=C(CN1C(=O)COc2ccccc21)NC1CCCC1	3	i
Oc1ccc(Cl)cc1C1=NNC(c2cccs2)C1 (configuration not stated)	12*	i
C=CCOc1ccc(C2C(C#N)=C(N)N(N(C)C)C3=C2C(=O)CCC3)cc1 (configuration not stated)	0.24	i
CC(C)CC(C)NC(=O)c1ccc(C(F)(F)F)cc1 (configuration not stated)	2.2	i
CCCN(CCC)C(=O)NC1CC(=O)N(c2ccc(OC)cc2)C1 (configuration not stated)	.	i
C/C(CC(C)C)=N\NS(=O)(=O)c1ccc(C)c([N+](=O)[O-])c1	.	i
CSc1ccccc1C(=O)N(C)C(c1ccccc1)c1ccccc1	-5.7	-5.7*
O=c1[nH]c(COc2ccccc2)nc2ccccc12	.	i
CCNc1nc(SC(C)C(=O)Nc2ccccc2)nc(N2CCOCC2)n1 (configuration not stated)	0.37	i
CCOC1=C/C(=C/c2c(N)n3nc(-c4ccccc4)sc3nc2=O)C=CC1=O	-6.9	-6.9*
COc1ccc(NC(=O)Cc2ccc(Cl)c(Cl)c2)cn1	.	i
Cc1ccc(-c2cc(C(=O)NC3=NCCS3)c3cc(Br)ccc3n2)o1	-6.3	-6.3*
Fc1ccc(Br)cc1C1C=C(c2ccc(Br)s2)Nc2ncnn21 (configuration not stated)	.	i
O=C(N/N=C/c1ccccn1)c1cc(-c2ccc(Br)cc2)nc2ccccc12	4.8	i
CCOC(=O)C1CCN(c2ccccc2CN2CCN(c3ccccc3OCC)CC2)CC1	-7.2	-7.2*
Cc1ccc(Sc2c(C=O)c3ccccc3n2C)cc1	0.1	i
SMILES	KCNQ2 pot	KCNQ2 block
CC(C)(C)C1CCc2c(sc(NC(=O)c3cccs3)c2C(=O)N2CCCCC2)C1 (configuration not stated)	-8.1	-8.1*
Cc1ccc(C(=O)CSc2nc(C(C)C)nc3ccccc23)cc1	3.9	i
N#CCSCC(=O)Nc1ccc(Cl)cc1	0.01	i
CCCCCC(=O)Nc1ccc(C2C(=O)c3ccccc3C2=O)cc1	0.84	i
Cc1sc2nc(-c3ccccn3)[nH]c(=O)c2c1-c1ccccc1	13*	i
Cc1ccc(CNCC(=O)Nc2ccc(N3CCOCC3)cc2)cc1	.	i
C=CCSc1nc2ccccc2c(=O)n1C1CCOC(C)(C)C1 (configuration not stated)	-6	-6*
Cc1ccc(NS(=O)(=O)c2ccc(Cl)c(C(=O)Nc3cccc(C(=O)O)c3)c2)cc1	.	i
CC[C@@H](C(=O)[C@@H](C)[C@@H](O)[C@H](C)CCc1ccc(C)c(O)c1C(=O)O)[C@H]1O[C@](CC)([C@H]2CC[C@](O)(CC)[C@H](C)O2)C[C@@H]1C	27*	i
COc1ccc(Nc2c3c(nc4ccccc24)CCCC3)cc1OC	1.4	i
CCN1C(=O)c2ccc(C(=O)NCc3ccco3)cc2C1=O	0.79	i
Cc1ccc(CN2CCN(/N=C/c3ccc(C(F)(F)F)cc3)CC2)c(C)c1	.	i
Cc1cc(NC(=O)COc2ccccc2C)ccc1NC(=O)c1cccs1	.	i
O=C(NCCc1c[nH]c2ccccc12)C(=O)NCC1OCCN1S(=O)(=O)c1cc(F)ccc1F (configuration not stated)	1.1	i
COC(=O)[C@]1(CC(C)C)N[C@H](c2ccc(-c3ccc(F)cc3)c(OC)c2)[C@@H]2C(=O)N(C)C(=O)[C@@H]21	.	i

Source: PubChem (Johns Hopkins Ion Channel Center)
